Source: PubChem BioAssay
This is a sample that favours compounds with a hit; in the whole collection about 2.2% have one here.
PAX8 inh HTS = lowers PAX8-driven luciferase in RMG-I cells | RMG-I TPO-luciferase reporter, SteadyGlo, 24 h | inhibition, % at 12.6 µM | actives 1.2% (n = 360,000) | AID 652154;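 active = mean replicate inhibition at least 60% with every replicate also reaching 60%; inconclusive = only one of the two criteria is met; inactive = mean below 60% and not all replicates reaching 60%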;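 also: luciferase light reporting Pax8 driven TPO promoter activity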
EWS-Fli inh = inhibitors of EWS/Fli oncoprotein transcriptional activity | A673 NR0B1-luciferase reporter, viability-normalised | inhibition, % at 12.6 µM | actives 0.67% (n = 350,000);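 active = mean inhibition of at least 50% after viability correction, with every replicate also passing that limit; inconclusive = mean reaches 50% but only one of two replicates passes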;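 also: firefly luciferase signal divided by Alamar Blue viability fluorescence both relative to DMSO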
LGR2 inh = Drosophila LGR2 receptor signaling inhibition | HEK293 LGR2, CRE-luciferase, bursicon-stimulated, 4 h | inhibition, % at 9.99 µM | actives 0.35% (n = 380,000);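 active = drop in luminescence signal, shown as inhibition above about 50% in the replicate tests, limit read from the data, passing the limit was not always enough; inconclusive = probably only some replicates passing the limit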;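 also: agonist challenge used bursicon conditioned medium at about half maximal strength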
Shn3 3UTR inh = inhibitors of Schnurri-3 3'UTR reporter in osteoblasts; Clone20 osteoblast Shn3 3'UTR firefly luciferase, 24 h; inhibition, % at 12.5 µM; actives 0.52% (n = 360,000);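 active = mean inhibition of at least 75% with every replicate also reaching 75%; inconclusive = mean inhibition at least 75% but some replicate below; inactive = mean inhibition below 75%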
LMP1 NFkB inh = Epstein-Barr LMP1 NF-kappaB reporter inhibition; LMP1-induced NF-kappaB luciferase reporter cells, luminescence; inhibition, % at 12.5 µM; actives 0.69% (n = 350,000); in the data active = inhibition above about 41%; inconclusive = no clear call, values can overlap the other calls
MITF TRPM1 inh = reduces MITF-dependent TRPM1 promoter luciferase signal; AID 488899; SK-MEL-5 TRPM1 promoter luciferase, 24 h; actives 0.83% (n = 330,000); inhibition, % at 12.5 µM;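 active = mean inhibition across replicates of 60% or more, whatever share of single replicates reaches that level; inconclusive = some that reach 60%, reason not given; inactive = mean inhibition across replicates below 60%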
A number is an active result; – = inactive; ? = inconclusive; · = no result shown; ! = not confirmed by another sample.

SMILES	PAX8 inh HTS	EWS-Fli inh	LGR2 inh	Shn3 3UTR inh	LMP1 NFkB inh	MITF TRPM1 inh
CCn1c2ccccc2c2cc(/C=N/NC(=O)c3cc(O)cc(O)c3)ccc21	–	–	–	–	66	–
Cc1cc(C(=O)Nc2cccc3c2O[C@H](CN(C)C(=O)Nc2cccc4ccccc24)[C@H](C)CN([C@H](C)CO)C3=O)n(C)n1	–	–	–	·	·	·
Cc1cc(-c2ccccc2)n2ncc(-c3ccccc3)c2n1	–	–	59.9	–	–	–
Cc1cc(C(=O)CSc2nnc(N)s2)c(C)n1Cc1cccs1	–	·	74.8	–	–	–
COc1ccc(C2c3ccc4ccccc4c3Oc3ncn(CCN(C)C)c(=N)c32)cc1 (configuration not stated)	–	–	–	–	–	95.0
Cc1ccc(NC(=O)C2CCN(c3ncnc4sc(C)c(C)c34)CC2)cc1S(=O)(=O)N(C)C	–	–	–	–	–	–
CC(=O)N1CCc2c(sc(NC(=O)c3ccc([N+](=O)[O-])o3)c2C#N)C1	96	–	–	–	–	95
C[C@H](CO)N1C[C@H](C)[C@@H](CN(C)C(=O)Nc2cccc3ccccc23)Oc2ccc(NC(=O)CCC(F)(F)F)cc2C1=O	–	–	–	·	·	·
C=CCNc1nc(N2CCOCC2)c(C#N)c2c1CN(C)CC2	·	·	·	97	–	–
NC(=O)CSc1nc2cc3c(cc2c(=O)n1CCCC(=O)NCc1ccc2c(c1)OCO2)OCO3	·	·	·	–	45	–
Oc1[nH]c2ccccc2c1N=Nc1ccccn1	–	–	–	–	–	–
C[C@@H]1CN([C@H](C)CO)C(=O)CCCn2cc(nn2)CO[C@@H]1CN(C)C	·	–	–	·	·	·
O=C(CC1SC(=Nc2ccc(OC(F)F)cc2)N(CCN2CCOCC2)C1=O)Nc1ccccc1 (configuration not stated)	64	–	–	–	–	–
C[C@H](CO)N1C[C@H](C)[C@@H](CN(C)Cc2ccc(Cl)c(Cl)c2)Oc2ccc(NS(=O)(=O)c3ccccc3)cc2CC1=O	83.3	–	–	·	·	·
COc1ccc(-c2ccc3c(c2)[C@@H]2[C@@H](CCN2S(=O)(=O)c2ccc(F)cc2)[C@H](CO)N3C)cc1	62	–	–	·	·	·
Cc1cc(C(=O)Nc2cccc3c2O[C@@H](CN(C)Cc2ccccc2)[C@@H](C)CN([C@@H](C)CO)C3=O)n(C)n1	–	–	–	·	·	·
C[C@H]1CN([C@@H](C)CO)S(=O)(=O)c2ccc(C#Cc3ccc(F)cc3)cc2O[C@@H]1CN(C)C(=O)NC1CCCCC1	91	–	–	·	·	·
C[C@H](CO)N1C[C@H](C)[C@H](CN(C)S(=O)(=O)c2ccccc2F)Oc2cc(C#Cc3cccc(F)c3)ccc2S1(=O)=O	·	–	–	·	·	·
CCOC(=O)c1ccc(NC(=O)O[C@H]2[C@H](OC(=O)Nc3ccccc3)[C@@H](OC(=O)Nc3ccccc3)[C@@H](OC)O[C@@H]2CO)cc1	82	–	·	·	·	·
O=C(NC(c1ccc(F)cc1)c1ccc2ccccc2n1)C1CCN(Cc2ccc3ccccc3n2)CC1 (configuration not stated)	–	–	–	–	·	·
CCNC(=O)Nc1ccc2c(c1)C(=O)N(C)[C@@H]1CC[C@@H](CC(=O)NCc3ccc(F)cc3)O[C@@H]1CO2	–	–	–	·	·	·
CCCc1nnc(NC(=O)CCS(=O)(=O)c2ccccc2)s1	78	–	–	–	–	–
CO[C@H]1CN(C)C(=O)c2cc(NC(=O)c3nc4ccccc4s3)ccc2OC[C@@H](C)NC[C@@H]1C	–	54	–	·	·	·
CN(C)c1ccc(/C=C(\C#N)c2ccccn2)cc1	–	·	93	–	60	68
CO[C@H]1CN(C)C(=O)c2cc(NS(C)(=O)=O)ccc2OC[C@H](C)N(Cc2ccccc2)C[C@@H]1C	–	–	–	·	·	·
SMILES	PAX8 inh HTS	EWS-Fli inh	LGR2 inh	Shn3 3UTR inh	LMP1 NFkB inh	MITF TRPM1 inh
O=C(COC(=O)c1cc([N+](=O)[O-])ccc1N1CCOCC1)Nc1ccc(Cl)cn1	61.4	·	–	–	–	–
O=C(C[C@H]1CC[C@@H]2[C@H](COC[C@H](O)CN2C(=O)Nc2ccc(F)cc2)O1)NC1Cc2ccccc2C1	–	–	–	·	·	·
COc1ccc([Si](C)(C)[C@@H]2[C@@H](CCO)O[C@]3(C(=O)N(Cc4ccc(N5CCOC5=O)cc4)c4ccccc43)[C@H]2C)cc1	96.7	–	·	·	·	·
C=CCNC(=O)[C@@H]1[C@H]2C(=O)O[C@H](c3ccccc3)[C@H](c3ccccc3)N2[C@H](c2ccccc2OCCO)[C@@]12C(=O)N(C(=O)OCCOC)c1ccc(C#CCC(C(=O)OC)C(=O)OC)cc12	104	59	·	·	·	·
Cc1ccnc(NC(=O)Nc2ccc(Br)cc2Cl)c1	–	·	–	–	48	–
O=C(Nc1ccc(F)cc1)N1[C@@H]2CNC[C@H]1C2c1ccc(-c2ccc(F)cc2)cc1 (some centres not stated)	–	–	–	·	·	·
CNC[C@H]1OCCCC[C@@H](C)Oc2ccc(NS(=O)(=O)c3ccc(OC)cc3)cc2C(=O)N([C@@H](C)CO)C[C@@H]1C	–	–	–	·	·	·
C/C=C/c1ccc2c(c1)O[C@@H](CN(C)Cc1cccnc1)[C@@H](C)CN([C@@H](C)CO)S2(=O)=O	·	–	–	·	·	·
Cc1cc(C(=O)Nc2ccc(Cl)cc2)c(C)n1-c1ccccc1	–	58	82	·	·	·
COc1ccc(-c2csc(NC(=O)c3ccc(OCC(=O)N4CCOCC4)c(OC)c3)n2)cc1	–	–	91.5	–	–	–
COC(=O)c1cccc(COC(=O)c2ccccc2NC(=O)c2ccco2)c1	·	·	·	–	51	–
COc1cc([C@@H]2c3cc4c(cc3[C@@H](O)[C@H]3COC(=O)[C@H]23)OCO4)cc(OC)c1O[Si](C)(C)C(C)(C)C	–	–	–	–	–	–
Cc1nn(C)cc1C(=O)Nc1cc(Oc2ccc(Cl)cc2)cc([N+](=O)[O-])c1	·	–	–	–	–	–
CC(C)C[C@@H]1NC(=O)[C@H](Cc2ccccc2)N(C)C(=O)[C@H](C)NC(=O)c2ccccc2NC(=O)[C@H](Cc2ccc(O)cc2)N(C)C1=O	·	–	–	–	–	–
C[C@@H]1CN([C@H](C)CO)C(=O)Cc2cc(NC(=O)Nc3ccc(C(F)(F)F)cc3)ccc2O[C@@H]1CN(C)Cc1ccc(C(=O)Nc2ccccc2N)cc1	·	–	–	·	·	·
COC(=O)COc1ccc(-c2nccc(-c3ccc(Br)cc3)n2)cc1	–	–	–	–	–	–
O=[N+]([O-])c1ccc(C=Nc2ccc(Cl)c([N+](=O)[O-])c2)s1	–	–	–	–	–	71
C[C@H](CO)N1C[C@H](C)[C@H](CN(C)CC2CCCCC2)Oc2c(NC(=O)NC3CCCCC3)cccc2C1=O	·	–	–	·	·	·
O=C1CC(c2ccccc2)Sc2nc3ccccc3n21 (configuration not stated)	–	–	–	–	–	–
COCC(=O)Nc1ccc2c(c1)C(=O)N(C)[C@H]1CC[C@@H](CC(=O)NCc3ccccc3)O[C@H]1CO2	–	–	–	·	·	·
O=C1C=C(Nc2ccccc2)c2ccccc2C1=O	–	–	–	–	–	102
C[C@@H]1CN([C@H](C)CO)S(=O)(=O)c2ccc(C#CC3CCCC3)cc2O[C@H]1CN(C)C(=O)Cc1ccccc1	66.8!	–	–	–	–	·
